Assay results reported in PubChem BioAssay (NCI).
About 79,000 compounds went through this panel and 15% of them were active in at least one assay; those are over-represented in the sample as a whole. The source made the active and inactive calls. No stated cut-off is given here; in the data, active means growth inhibition above about 70%; inactive means the rest.

test: NCI Yeast Anticancer Drug Screen. Data for the rad50 strain (AID 155);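 further: 0% = growth of vehicle-only cultures of the same strain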; conditions: S. cerevisiae rad50 strain growth inhibition; at 50.0 µM; hits give high values
Summary of the method: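 Inhibition values express reduced yeast growth in compound-treated cultures relative to vehicle-treated controls.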

Structure (SMILES)	growth inhibition
OCC(CBr)(CBr)CBr	2.45% (inactive)
COc1cc(C(c2cc3c(cc2OC(C)=O)OCO3)C(C(C)=O)C(C)=O)cc(OC)c1OC (stereo not given)	3.55% (inactive)
COc1ccc2c(c1)CCCN2C(N)=Nc1ccc([N+](=O)[O-])cc1	-4.2% (inactive)
Cc1cc(S(=O)(=O)Nc2n[nH]c(Nc3ccccc3)n2)c(S)cc1Cl	-3.5% (inactive)
O=C(O)c1ccc2c(c1)CC1(C2)Cc2ccccc2C1=O (stereo not given)	-16.4% (inactive)
O=c1[nH]c2cc(Cl)ccc2nc1/C=C(\O)c1ccc(O)cc1	31% (inactive)
CCNCCCCNCC	4.25% (inactive)
CCN(CC)C1=Nc2ccccc2N(c2ccccc2)C(SC)=C1	-1.4% (inactive)
C[N+](C)(C)C1C2(CCCCC2)NC(=O)C12CCCCC2 (stereo not given)	5.6% (inactive)
COc1cc2c(cc1OC)C(C#N)(C(c1ccccc1)c1ccccc1)N(C(=O)c1ccccc1)C=C2 (stereo not given)	16.9% (inactive)
c1ccc2c(c1)Oc1ccccc1S2	-14.2% (inactive)
Oc1ccc2ccccc2c1CNC1CCCCC1	-9.05% (inactive)
CCN(CC)CCOC(=O)Cc1cccc2c(=O)cc(-c3ccc(OC)cc3)oc12	50.4% (inactive)
CCC(CC)(C[NH-])C[NH-].[Cl][Pt+2][Cl]	10% (inactive)
COc1cc(Nc2cnc3cc(N)ccc3n2)cc(OC)c1OC	-16.8% (inactive)
O=c1[nH]c(=O)n(C2CC(O)C(CO)O2)cc1OC/C=C/Cc1ccccc1 (stereo not given)	-22.1% (inactive)
CC1=N/C(=C/c2ccc3c(c2)OCO3)C(=O)O1	5.05% (inactive)
CCOC(=O)C(SC(Cl)(S(=O)(=O)c1ccccc1)S(=O)(=O)c1ccccc1)C(=O)OCC	2.1% (inactive)
CC/C=C(\C)C(C#N)(CCC)C(=O)OCC (stereo not given)	-1.8% (inactive)
C/C(=N\Nc1ccc([N+](=O)[O-])cn1)c1ccccn1	31.2% (inactive)

Structure (SMILES)	growth inhibition
N#Cc1c(C(F)(F)F)cc(-c2cccs2)nc1SC(C(=O)Nc1c(F)cccc1F)c1ccccc1 (stereo not given)	15.8% (inactive)
CC1OC(c2ccc3c(c2O)C(=O)C2=C(C3=O)C3(O)C(=O)CC(C)(O)CC3(O)C=C2)CC(O)C1O (stereo not given)	-19.2% (inactive)
Cc1n[nH]c2ccccc2c1=O	-4.85% (inactive)
Cc1cc(N2CCCCC2)nc2ccc(Cc3ccc4nc(N5CCCCC5)cc(C)c4c3)cc12	48.7% (inactive)
Oc1ccc2c(c1)CCC2	25% (inactive)
COc1c(NC(=O)c2c(Br)c(Br)c(Br)c(Br)c2C(=O)O)cccc1[N+](=O)[O-]	1.5% (inactive)
COc1nc2[nH]ccc2c(=O)n1C	-10.9% (inactive)
OC1CCC2CCCCC2C1 (stereo not given)	-7.3% (inactive)
CC(C)/C=C1\CCC(CN(C)C)C1=O (stereo not given)	30.4% (inactive)
OCc1ccccc1C(c1ccc(O)cc1)c1ccc(O)cc1	26.3% (inactive)
CC1CCC2C(C(=O)O[C@H]3C4CCO[C@@H](OC5OC(CO)C(O)C(O)C5O)C4[C@@]4(CO)O[C@@H]34)=CO[C@@H](OC3OC(CO)C(O)C(O)C3O)C12 (stereo not given in full)	16.4% (inactive)
C=CCCCCC1CCC2CCC(CCCCC=C)N12 (stereo not given)	40.8% (inactive)
O=[n+]1c(-c2ccccc2)c(-c2ccccc2)n([O-])c2cc3ccccc3cc21	28.7% (inactive)
O=C(Nc1nc2ccc([N+](=O)[O-])cc2s1)C(=O)C(C(=O)c1ccccc1F)C1OC(=O)c2ccccc21 (stereo not given)	29.8% (inactive)
O=c1c2cc([N+](=O)[O-])ccc2[nH]n1Cc1ccccn1	12.5% (inactive)
COc1cc(C[S+]2CCCC2)c(SC)cc1C[S+]1CCCC1	25.4% (inactive)
O=C(NNC(=O)C(F)(F)F)C(F)(F)F	0.55% (inactive)
COC(=O)C1(C(=O)OC)O[C@@H](c2ccccc2)[C@H]2C(=O)N(C)C(=O)[C@H]21	7.05% (inactive)
CC(=O)NC1C(SC(=O)NCCCl)OC(COC(C)=O)C(OC(C)=O)C1OC(C)=O (stereo not given)	-7.75% (inactive)
CS(=O)(=O)OCCC(O)COS(C)(=O)=O (stereo not given)	-7.55% (inactive)

test: NCI Yeast Anticancer Drug Screen. Data for the mec2-1 strain (AID 157); conditions: S. cerevisiae mec2-1 strain, at 50.0 µM, hits give high values
Summary of the method: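 Cells of the genetically defined mec2-1 yeast strain are incubated with test compound. Inhibition of growth is calculated against vehicle-treated controls.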

Structure (SMILES)	growth inhibition
OCC(CBr)(CBr)CBr	-2% (inactive)
COc1cc(C(c2cc3c(cc2OC(C)=O)OCO3)C(C(C)=O)C(C)=O)cc(OC)c1OC (stereo not given)	27.8% (inactive)
COc1ccc2c(c1)CCCN2C(N)=Nc1ccc([N+](=O)[O-])cc1	-4.4% (inactive)
Cc1cc(S(=O)(=O)Nc2n[nH]c(Nc3ccccc3)n2)c(S)cc1Cl	9% (inactive)
O=C(O)c1ccc2c(c1)CC1(C2)Cc2ccccc2C1=O (stereo not given)	-4.9% (inactive)
O=c1[nH]c2cc(Cl)ccc2nc1/C=C(\O)c1ccc(O)cc1	2.25% (inactive)
CCNCCCCNCC	-14.9% (inactive)
CCN(CC)C1=Nc2ccccc2N(c2ccccc2)C(SC)=C1	-6.9% (inactive)
C[N+](C)(C)C1C2(CCCCC2)NC(=O)C12CCCCC2 (stereo not given)	-0.75% (inactive)
COc1cc2c(cc1OC)C(C#N)(C(c1ccccc1)c1ccccc1)N(C(=O)c1ccccc1)C=C2 (stereo not given)	3.45% (inactive)
c1ccc2c(c1)Oc1ccccc1S2	-2.9% (inactive)
Oc1ccc2ccccc2c1CNC1CCCCC1	-18.9% (inactive)
CCN(CC)CCOC(=O)Cc1cccc2c(=O)cc(-c3ccc(OC)cc3)oc12	-9.95% (inactive)
CCC(CC)(C[NH-])C[NH-].[Cl][Pt+2][Cl]	41.7% (inactive)
COc1cc(Nc2cnc3cc(N)ccc3n2)cc(OC)c1OC	-33.8% (inactive)
O=c1[nH]c(=O)n(C2CC(O)C(CO)O2)cc1OC/C=C/Cc1ccccc1 (stereo not given)	-12.8% (inactive)
CC1=N/C(=C/c2ccc3c(c2)OCO3)C(=O)O1	6.1% (inactive)
CCOC(=O)C(SC(Cl)(S(=O)(=O)c1ccccc1)S(=O)(=O)c1ccccc1)C(=O)OCC	10.1% (inactive)
CC/C=C(\C)C(C#N)(CCC)C(=O)OCC (stereo not given)	-34.1% (inactive)
C/C(=N\Nc1ccc([N+](=O)[O-])cn1)c1ccccn1	-10.2% (inactive)

Structure (SMILES)	growth inhibition
N#Cc1c(C(F)(F)F)cc(-c2cccs2)nc1SC(C(=O)Nc1c(F)cccc1F)c1ccccc1 (stereo not given)	-19.6% (inactive)
CC1OC(c2ccc3c(c2O)C(=O)C2=C(C3=O)C3(O)C(=O)CC(C)(O)CC3(O)C=C2)CC(O)C1O (stereo not given)	-23.1% (inactive)
Cc1n[nH]c2ccccc2c1=O	-17.9% (inactive)
Cc1cc(N2CCCCC2)nc2ccc(Cc3ccc4nc(N5CCCCC5)cc(C)c4c3)cc12	-7.05% (inactive)
Oc1ccc2c(c1)CCC2	-1.95% (inactive)
COc1c(NC(=O)c2c(Br)c(Br)c(Br)c(Br)c2C(=O)O)cccc1[N+](=O)[O-]	6.65% (inactive)
COc1nc2[nH]ccc2c(=O)n1C	-20.1% (inactive)
OC1CCC2CCCCC2C1 (stereo not given)	-16.9% (inactive)
CC(C)/C=C1\CCC(CN(C)C)C1=O (stereo not given)	56.1% (inactive)
OCc1ccccc1C(c1ccc(O)cc1)c1ccc(O)cc1	-7.9% (inactive)
CC1CCC2C(C(=O)O[C@H]3C4CCO[C@@H](OC5OC(CO)C(O)C(O)C5O)C4[C@@]4(CO)O[C@@H]34)=CO[C@@H](OC3OC(CO)C(O)C(O)C3O)C12 (stereo not given in full)	-9.6% (inactive)
C=CCCCCC1CCC2CCC(CCCCC=C)N12 (stereo not given)	28.4% (inactive)
O=[n+]1c(-c2ccccc2)c(-c2ccccc2)n([O-])c2cc3ccccc3cc21	3.65% (inactive)
O=C(Nc1nc2ccc([N+](=O)[O-])cc2s1)C(=O)C(C(=O)c1ccccc1F)C1OC(=O)c2ccccc21 (stereo not given)	39.6% (inactive)
O=c1c2cc([N+](=O)[O-])ccc2[nH]n1Cc1ccccn1	10.2% (inactive)
COc1cc(C[S+]2CCCC2)c(SC)cc1C[S+]1CCCC1	50% (inactive)
O=C(NNC(=O)C(F)(F)F)C(F)(F)F	-3.4% (inactive)
COC(=O)C1(C(=O)OC)O[C@@H](c2ccccc2)[C@H]2C(=O)N(C)C(=O)[C@H]21	0.9% (inactive)
CC(=O)NC1C(SC(=O)NCCCl)OC(COC(C)=O)C(OC(C)=O)C1OC(C)=O (stereo not given)	-8.6% (inactive)
CS(=O)(=O)OCCC(O)COS(C)(=O)=O (stereo not given)	-7.25% (inactive)
